Hit rate of the full screen: of about 100,000 compounds, about 770 (0.77%) were called active. For the sample, actives were picked, then their nearest neighbours and some compounds at random. Values without a mark were called inactive. Rule as the data show it: active = inhibition above about 50%; inactive = the rest.
What follows are compounds tested against Gag-Pol polyprotein (Human immunodeficiency virus type 1 group M subtype B (isolate HXB2)) (UniProt P04585) (assay: RNase H inhibition, HIV 1 Gag Pol polyprotein, FRET biochemical assay, screening (AID 372)). Conditions: HIV-1 RT RNase H, FRET RNA/DNA substrate fluorescence; at 10 µM; stronger effect = higher value.

Compound	inhibition
COc1ccc(/C=C2/Sc3ccccc3C2=O)cc1	5%
Cc1ccccc1-c1nc2cc(NC(=O)c3ccc(C)c([N+](=O)[O-])c3)ccc2o1	41%
O=C1C=CC(=NS(=O)(=O)c2ccc(Cl)cc2)C=C1	28%
C=CCc1ccc(OCCCOc2c(Cl)cccc2Cl)c(OC)c1	42%
N#Cc1ccc(C=Nc2cc(Cl)cc(Cl)c2)cc1	11%
Nc1ccc(/C=C2/SC(=S)NC2=O)cc1	4%
Cc1ccc(-c2cc(C(=O)N/N=C/c3ccc([N+](=O)[O-])cc3)[nH]n2)cc1	24%
N#C/C(=C\c1ccc(O)c(O)c1)c1nc(-c2cccc([N+](=O)[O-])c2)cs1	60% (active)
COc1ccc(C(=O)NC(=S)Nc2ccc(-c3nc4cc(C)ccc4o3)c(O)c2)cc1	17%
COc1cccc(NC(=O)c2ccc(C(C)(C)C)cc2)c1	11%
Oc1c(Br)ccc(Cl)c1C=Nc1cccc2nsnc12	8%
COc1ccc(C(C)=O)cc1CSc1cc(C)c2ccccc2n1	46%
O=C(Nc1ccc2oc(-c3ccc(F)cc3)nc2c1)c1cc(Br)ccc1Cl	2%
CCOc1ccccc1N(CC(=O)Nc1cccc(Br)c1)S(C)(=O)=O	16%
COc1ccc(C(=O)NC(=S)Nc2cccc(-c3nc4cc(Cl)ccc4o3)c2)cc1[N+](=O)[O-]	23%
CCCOC(=O)C1=C(C)NC2=C(C(=O)CC(c3ccccc3)C2)C1c1ccccc1Br (stereo not drawn)	58% (active)
COc1ccc(N2C(=O)/C(=C\c3c(OC)cc(OC)cc3OC)C(=O)NC2=S)cc1	1%
COc1ccccc1/C=C1/SC(=NCc2ccccc2)N(Cc2ccccc2)C1=O	28%
Cc1sc(NC(=O)C2CCCCC2)c(C(N)=O)c1C	7%
CCOc1ccc(-c2nc3cc(NC(=S)NC(=O)c4ccccc4C)ccc3o2)cc1	61% (active)
Cc1sc(NC(=O)/C=C/c2ccc(Cl)cc2Cl)c(C(N)=O)c1C	26%

Compound	inhibition
CC12C=CC(O1)C1C(=O)N(c3ccc([N+](=O)[O-])cc3)C(=O)C12 (stereo not drawn)	11%
CCN(CC)S(=O)(=O)c1ccc(Cl)c(C(=O)Nc2ccc(OC)cc2)c1	0%
CCOC(=O)C1=C(C)N=c2s/c(=C\c3ccc(-c4cc(C)c(C)c([N+](=O)[O-])c4)o3)c(=O)n2C1c1cc(OC)ccc1OC (stereo not drawn)	13%
O=C1/C(=C/c2ccc(O)c([N+](=O)[O-])c2)SC(=S)N1Cc1ccccc1	23%
CN1C(=O)S/C(=C/c2ccc(Sc3ccccc3)o2)C1=O	52% (active)
CCOC(=O)c1ccc(Nc2cc(-c3ccccc3)ncn2)cc1	18%
O=C(NC(=S)Nc1ccc2oc(-c3cc(Cl)ccc3Cl)nc2c1)c1ccc(F)cc1	19%
CCN(CC)CCOc1ccccc1C	3%
CC1CC(Nc2ccccc2)c2ccccc2N1 (stereo not drawn)	0%
O=C(N=Nc1c(O)n(CN2CCCCCC2)c2ccc(Br)cc12)c1cccnc1	5%
Cc1cccc(N2C(=O)c3ccc(-c4nc5ccccc5c(=O)o4)cc3C2=O)c1C	10%
O=[N+]([O-])c1ccc(N/N=C/c2cc(Br)c(O)c(Br)c2)cc1	24%
N#C/C(=C\c1cn(CC(=O)Nc2ccccc2)c2ccccc12)C(=O)Nc1ccccc1	0%
CCOc1ccccc1NC(=O)c1c(NC(=O)c2ccco2)sc2c1CCC(C)C2 (stereo not drawn)	7%
Cc1ccc(-c2nc(N/N=C/c3ccccc3O)c3ccccc3n2)cc1	20%
CC(=O)c1cccc(NC(=O)CC2S/C(=N\N=C(/C)c3ccc(Cl)cc3)NC2=O)c1 (stereo not drawn)	13%
O=C(/C=C/c1ccc(Cl)cc1)Nc1ccc(-c2nc3ccccc3o2)c(O)c1	20%
O=C(Cn1cc(/C=C2/C(=O)NC(=S)N(c3cccc(Cl)c3)C2=O)c2ccccc21)Nc1ccccc1	55% (active)
Cc1ccc(-c2nc3cc(Cl)ccc3o2)cc1NC(=O)c1cccc(Cl)c1	15%
Cc1ccccc1OCCOc1ccc(Br)cc1/C=C1\SC(N)=NC1=O	33%
O=C(NC(=S)Nc1ccccc1[N+](=O)[O-])c1ccc(-c2ccccc2)cc1	13%

Compound	inhibition
CC1=NN(c2ccc(S(N)(=O)=O)cc2)C(=O)/C1=C\c1ccc(-c2ccc(Br)cc2)o1	59% (active)
Cc1ccc([N+](=O)[O-])cc1-c1[nH]c(-c2cccc(O)c2)nc1-c1ccccc1	32%
S=C(Nc1ccccc1)N1CCN(C(c2ccccc2)c2ccccc2)CC1	56% (active)
O=S(=O)(Nc1cccc(I)c1)c1ccc2ccccc2c1	52% (active)
COc1cc(C(=O)Nc2ccc(Cc3ccc(NC(=O)c4cc(OC)c(OC)c(OC)c4)cc3)cc2)cc(OC)c1OC	1%
CCOc1ccc(/C=N/N2CCN(Cc3cccc4ccccc34)CC2)cc1OC	13%
COc1cc(NC(=O)COc2ccc(C)c(C)c2)c(OC)cc1Cl	7%
Cc1cc(OS(C)(=O)=O)c2c(-c3ccccc3)cc(=O)oc2c1	19%
Oc1ccc2ccccc2c1CN1CCOCC1	7%
CN(c1ccc(C(=O)Nc2ccccc2F)cc1)S(=O)(=O)c1ccccc1	9%
COc1ccc(NC(=O)c2ccc(C)c([N+](=O)[O-])c2)cc1	6%
CCc1c(C)sc(NC(=O)C2CC3CCC2C3)c1C#N (stereo not drawn)	21%
N#C/C(=C\c1ccc(OC(=O)c2ccco2)cc1)C(=O)Nc1ccccc1Br	50% (active)
COc1ccc(C(=O)Nc2ccc(NC(=O)c3ccccc3)cc2)cc1[N+](=O)[O-]	23%
N#CC1=C(N)Oc2cc(N)ccc2C1c1cccc(Oc2ccccc2)c1 (stereo not drawn)	5%
Nc1cccc(-c2cc(C(=O)O)c3ccccc3n2)c1	0%
Cc1cc2nn(-c3ccc(Cl)cc3)nc2cc1NC(=O)c1ccc([N+](=O)[O-])cc1Cl	50% (active)
COc1ccc(C(=O)/C=C/NCC(=O)c2ccccc2)cc1	19%
O=C(Nc1ccc(-c2nc3ccccc3o2)cc1)c1ccc(-c2ccc([N+](=O)[O-])cc2)o1	48%
CCCOC(=O)C1=C(C)NC2=C(C(=O)CCC2)C1c1cccc(O)c1 (stereo not drawn)	2%
COc1ccc(N2C(=O)/C(=C/c3cccn3-c3ccc(Br)cc3)C(=O)NC2=S)cc1	29%
